# According to PubChem BioAssay (NCATS):
# Values joined by “and” are separate entries in the source; they are usually repeats but may differ in a detail not shown here. Equal entries are not always repeated. Records with an inconclusive call do not appear. Entries that show only a call come without a potency. Active and inactive are the calls of the source. Calls come from the whole dose curve; as a rule, active = well fitted curve in the direction sought with a large enough effect; inconclusive = small, poorly fitted or top-dose-only effect, or another doubt; inactive = no such curve, though single readings can be large; an effect the other way counts as inactive or inconclusive.
# What was measured:
# [1] = P-glycoprotein substrates identified in KB-8-5-11 adenocarcinoma cell line, qHTS therapeutic library screen (AID 1346987); note: nearly all actives have a fitted effect of over 65% in size; note: potency is the fitted concentration of half-maximal effect
# In short: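 Compounds are pinned in dose-response onto KB-8-5-11 cells (500 cells/well, colchicine-free medium) and left 72 h at 37 degree C. CellTiter-Glo luminescence then yields AC50 values.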
# [2] = qHTS of pediatric cancer cell lines to identify multiple opportunities for drug repurposing: Primary screen for TC32 cells (AID 1347089); note: nearly all actives have a fitted effect of over 60% in size; note: potency is the fitted concentration of half-maximal effect
# In short: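 In the primary qHTS, MIPE compounds were tested at 11 concentrations (0.78 nM to 46 µM) and NPC compounds at 8 (0.59 nM to 46 µM) on TC32 cells for 48 h. CellTiter-Glo luminescence gave viability.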
# [3] = qHTS of pediatric cancer cell lines to identify multiple opportunities for drug repurposing: Primary screen for SJ-GBM2 cells (AID 1347091); note: potency is the fitted concentration of half-maximal effect
# In short: (§1)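 Eight- or eleven-point concentration series, 48 h treatment at 37 degrees C in growth media; readout CellTiter-Glo luminescence. Potency and efficacy were taken from the concentration-response curves.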
# [4] = qHTS of pediatric cancer cell lines to identify multiple opportunities for drug repurposing: Primary screen for A673 cells (AID 1347092); note: nearly all actives have a fitted effect of over 45% in size; note: potency is the fitted concentration of half-maximal effect
# In short: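 48 h compound exposure, A673, 500-1,000 cells/well, 37 degrees C/5% CO2. MIPE: 11-point, 0.78 nM-46 µM; NPC: 8-point, 0.59 nM-46 µM (final). Readout CellTiter-Glo luminescence after 15 min RT.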
# [5] = qHTS of pediatric cancer cell lines to identify multiple opportunities for drug repurposing: Primary screen for SK-N-MC cells (AID 1347093); note: potency is the fitted concentration of half-maximal effect
# In short: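 Metabolically active cells were quantified by ATP-dependent luminescence (CellTiter-Glo, 15 min at room temperature) following 48 h treatment. Cells had been plated at 500-1,000 per well and settled for 5 h beforehand.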
# [6] = qHTS of pediatric cancer cell lines to identify multiple opportunities for drug repurposing: Primary screen for BT-37 cells (AID 1347094); note: potency is the fitted concentration of half-maximal effect
# In short: (§2)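 Luminescence from CellTiter-Glo served as readout of metabolically active cells after 48 h compound exposure. Titrations: MIPE 11-point, from 0.78 nM; NPC 8-point, from 0.59 nM (final). Concentration-response curves came straight from the primary screen.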
# [7] = qHTS of pediatric cancer cell lines to identify multiple opportunities for drug repurposing: Primary screen for NB-EBc1 cells (AID 1347095); note: potency is the fitted concentration of half-maximal effect
# In short: as §2
# [8] = qHTS of pediatric cancer cell lines to identify multiple opportunities for drug repurposing: Primary screen for U-2 OS cells (AID 1347096); note: nearly all actives have a fitted effect of over 50% in size
# In short: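 Cells (500-1,000/well) in growth media were settled 5 h at 37 degrees C, then given compounds for 48 h. Viability was read as CellTiter-Glo luminescence. Primary runs used MIPE at 11 points (0.78 nM-46 µM) and NPC at 8 points (0.59 nM-46 µM); follow-ups used 11 points.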
# [9] = qHTS of pediatric cancer cell lines to identify multiple opportunities for drug repurposing: Primary screen for Saos-2 cells (AID 1347097); note: nearly all actives have a fitted effect of over 40% in size; note: potency is the fitted concentration of half-maximal effect
# In short: as §2
# [10] = NS1 protein of Zika virus - qHTS assay to identify small molecule inhibitors in human HEK 293 cells (AID 1347053); note: series mostly up to about 46 µM; nearly all actives have a fitted effect of over 55% in size
# In short: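 TR-FRET signal from two anti-ZIKV NS1 antibodies quantified NS1 in HEK 293 cells 24 h after MR766 infection at MOI = 0.5; compounds were added 1 h before virus. Uninfected cells and infected cells defined the NS1 normalization range.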
# [11] = qHTS of pediatric cancer cell lines to identify multiple opportunities for drug repurposing: Primary screen for DAOY cells (AID 1347090); note: series mostly up to about 46 µM; nearly all actives have a fitted effect of over 55% in size
# In short: as §1
# [12] = qHTS of pediatric cancer cell lines to identify multiple opportunities for drug repurposing: Primary screen for SK-N-SH cells (AID 1347098); note: nearly all actives have a fitted effect of over 65% in size; note: potency is the fitted concentration of half-maximal effect
# In short: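 Cells (500-1,000/well) rested 5 h, then received compounds for 48 h; metabolically active cells were measured by CellTiter-Glo luminescence. Final concentrations spanned up to 46 µM (MIPE, 11-point) or 0.59 nM-46 µM (NPC, 8-point) in primary screens, 11-point in follow-ups.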
Structure (SMILES),Potency [1],Potency [2],Potency [3],Potency [4],Potency [5],Potency [6],Potency [7],Potency [8],Potency [9],Potency [10],Potency [11],Potency [12]
CC(C)C[C@@H](C(=O)N[C@H](C(=O)OC1CCCC1)c1ccccc1)[C@H](O)C(=O)NO,20.9 µM (active),inactive,20.9 µM (active),14.8 µM (active),18.7 µM (active),24.3 µM (active),18.7 µM (active),inactive,16.6 µM (active),,,
CC1=C[C@@H]2[C@@H]([C@@H](O)C[C@@]3(C)[C@H]2C[C@@H](C)[C@]3(O)C(=O)CO)[C@@]2(C)Cc3cnn(-c4ccccc4)c3C=C12,16.4 µM (active),,20.9 µM (active),18.7 µM (active),,,23.5 µM (active),inactive,29.6 µM (active),,,
c1ccc(-c2oc3ncnc(NC[C@@H]4CCCO4)c3c2-c2ccccc2)cc1,20.9 µM (active) and 20.6 µM (active),,,23.5 µM (active),,,,inactive,29.6 µM (active),,,
C#C[C@]1(O)CC[C@H]2[C@H]3CCc4cc(OC)ccc4[C@H]3CC[C@@]21C,inactive,inactive,,18.7 µM (active),20.9 µM (active),inactive,inactive,inactive,inactive,,,
CC1(C)C(N(O)C(=O)Nc2ccc(Cl)cc2)N(c2ccc(Cl)cc2)C(=O)N1CC(=O)NN=CC=Cc1ccc([N+](=O)[O-])o1 (centres undefined),inactive,,18.7 µM (active),23.5 µM (active),,,,,,,,
COc1cc(N2CCN(C)CC2)ccc1Nc1nc(N)c(C(=O)c2c(Cl)cccc2Cl)s1,,inactive,inactive,,16.6 µM (active),,,inactive,inactive,inactive,inactive,
C=C[C@@H]1CN2CCC1C[C@@H]2C(O)c1ccnc2ccc(OC)cc12 (some centres undefined),,inactive,inactive,inactive,inactive,inactive,,,inactive,inactive,inactive,inactive
Cc1cn([C@@H]2C[C@@H](O)[C@H](CO)O2)c(=O)[nH]c1=O,,inactive,inactive,,,inactive,inactive,inactive,inactive,inactive,inactive,inactive
CN1CCc2c(n(Cc3ccc(C(=O)NO)cc3)c3ccccc23)C1,,inactive,16.6 µM (active),14.8 µM (active),9.35 µM (active),,16.6 µM (active),inactive,inactive,inactive,,
CC=C(C(=CC)c1ccc(O)cc1)c1ccc(O)cc1,,inactive,20.9 µM (active),23.5 µM (active),11.8 µM (active),,,,18.7 µM (active),inactive,,
Cc1nc2c([nH]1)CCN(C(=O)c1ccc(NC(=O)c3ccccc3-c3ccccc3)cc1)c1ccccc1-2,,inactive,inactive,inactive,,inactive,inactive,inactive,inactive,inactive,inactive,
Nc1ccn([C@@H]2O[C@H](CO)[C@@H](O)[C@H]2O)c(=O)n1,,0.0294 µM (active),,0.0235 µM (active),,0.0077 µM (active),33.2 µM (active),inactive,,inactive,,
Nc1ncnc2c1c(-c1cccc(OCc3ccccc3)c1)cn2C1CC(CN2CCC2)C1 (centres undefined),,9.3 µM (active),,,,inactive,10.5 µM (active),inactive,3.32 µM (active),inactive,inactive,
CN1CCN(c2ncc(-c3cc(Cl)cc(Cl)c3Cl)c(N)n2)CC1,,inactive,,2.35 µM (active),10.5 µM (active),3.06 µM (active),,inactive,,inactive,inactive,21.5 µM (active)
